The target of experiment [1] is Tumor necrosis factor receptor superfamily member 10B (Homo sapiens) (UniProt O14763). The experiment in a line: viability loss of caspase-8 NB7 cells with TRAIL – with/without TRAIL, luminescence panel, confirmation (AID 651596). The note with it: NB7 neuroblastoma + caspase-8, TRAIL sensitization, NB7 Caspase-8, with TRAIL, mean of runs, at 10 µM, stronger effect = higher value.

Assay in experiment [2]: as above
The note with it: NB7 neuroblastoma + caspase-8, without TRAIL, NB7 Caspase-8, without TRAIL, mean of runs, at 10 µM.

Sequence of Tumor necrosis factor receptor superfamily member 10B (Homo sapiens) (O14763 whole entry, looked up): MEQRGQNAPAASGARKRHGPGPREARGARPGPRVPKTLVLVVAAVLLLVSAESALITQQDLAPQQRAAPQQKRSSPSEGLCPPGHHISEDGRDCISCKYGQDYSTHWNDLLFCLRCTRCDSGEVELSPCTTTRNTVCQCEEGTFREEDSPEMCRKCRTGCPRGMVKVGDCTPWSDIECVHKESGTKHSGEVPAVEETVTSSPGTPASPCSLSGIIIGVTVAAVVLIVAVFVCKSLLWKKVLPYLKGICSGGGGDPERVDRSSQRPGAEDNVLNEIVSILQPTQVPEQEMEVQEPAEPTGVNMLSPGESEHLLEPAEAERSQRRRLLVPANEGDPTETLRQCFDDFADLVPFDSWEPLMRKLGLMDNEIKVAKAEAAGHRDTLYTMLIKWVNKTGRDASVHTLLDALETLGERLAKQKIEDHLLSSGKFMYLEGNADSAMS

Regarding `Cc1ccc2c(c1)N=C(c1ccccc1)CC(C(Cl)Cl)=N2`, the figures for the activity in experiment [1] and in experiment [2] were 29.4% and 18%, respectively.

On to `O=C(NN=Cc1ccc2c(c1)CCN2)c1cccs1`, for which the results for the activity in experiment [1] and in experiment [2] were 47.9% and 57.8%, respectively.

On to `O=C(Nc1nc2c(s1)CCCC2)c1ccc(Br)o1`, for which the values for the activity in experiment [1] and in experiment [2] were 73.7% and 88.6%, respectively.

Consider `O=C(Nc1nc(=O)c2ccccc2s1)c1ccc(F)cc1`, for which the activity is 64.8% in experiment [1] and 72.2% in experiment [2].

Consider `CC(C)(C)C(=O)Nc1cccc(-c2nc3ccccc3c(=O)o2)c1`, for which the activity in experiment [1] was determined as 59.2%; in experiment [2], 61.9%.

Regarding `Clc1ccc(/C=N/Nc2nnc(-c3ncc[nH]3)c3ccccc23)cc1`, the activity was determined as 57% in experiment [1] and 49.9% in experiment [2].

Regarding `CC(C)c1ccc(/C=N/NC(=O)c2c(Cl)cnn2C)cc1`, the activity was found to be 80.1% in experiment [1] and 71.3% in experiment [2].

`O=C(Nc1ccc(Cl)cc1)Nc1ccccc1C(=O)O`: the activity in experiment [1] came to 58.3%; in experiment [2], 45.1%.

On to `Cc1noc(N)c1C(=O)Nc1ccc(C(C)(C)C)cc1`, for which the activity in experiment [1] was 46.1%; in experiment [2], 48.9%.

As for `COc1ccc(C(=O)Nc2nnc(SCC(=O)NCc3ccco3)s2)c(OC)c1`, the values for the activity in experiment [1] and in experiment [2] were 65.7% and 61.2%, respectively.

For `COc1ccc(C(=O)Nc2ccc3[nH]ncc3c2)cc1`, the figures for the activity in experiment [1] and in experiment [2] were 78.3% and 77.1%, respectively.

Regarding `O=C(/C=C\Nc1ccccn1)c1ccccc1`, the activity was determined as 55.4% in experiment [1] and 53.2% in experiment [2].

`Cc1ccc(CSc2nc3ncccc3[nH]2)cc1`: the activity in experiment [1] amounted to 71%; in experiment [2], 68.2%.

For the molecule `O=C(CCl)N1CCN(S(=O)(=O)c2ccc3c(c2)CCC3)CC1`, the figures for the activity in experiment [1] and in experiment [2] were 97.7% and 97.1%, respectively.

For `CCOc1cccc(C(=O)Nc2ccc3[nH]ncc3c2)c1`, the activity in experiment [1] came to 61%; in experiment [2], 67%.

`COc1ccc(/C=N/Nc2cc(C)nc(-n3nc(C)cc3C)n2)c(OC)c1`: the activity is 6.72% in experiment [1] and 12.9% in experiment [2].

As to `Cc1ccc(C(=O)Nc2ccc(Cl)cc2C)c(Cl)c1`, the activity in experiment [1] is 56.7%; in experiment [2], 39.9%.

As for `O=C(CSc1nnc(-c2ccccc2Cl)o1)Nc1ccccn1`, the activity in experiment [1] was found to be 68.8%; in experiment [2], 74%.

Turning to `COC(=O)c1sc(NC(=S)NC(=O)c2cccc(C)c2)nc1C`, the activity in experiment [1] was 46.2%; in experiment [2], 33.2%.

On to `CCCCC(=O)Nc1cc(C)c2c(=O)oc3ccccc3c2n1`, for which the activity in experiment [1] stood at 62.4%; in experiment [2], 56.6%.

Consider `C#CCN(C[C@@H]1[C@@H](OC(=O)NCCCCCC)[C@@H](OC(=O)NCCCCCC)Cn2c(=O)ccc(=O)n21)S(=O)(=O)c1ccc(C)cc1`, for which the activity in experiment [1] was found to be 96.2%; in experiment [2], 92.3%.

Turning to `CC(C)(C)c1ccc2c(c1)OC(C(=O)N/N=C\c1ccc[nH]1)CO2` (stereo not drawn), the activity is 26.6% in experiment [1] and 43.6% in experiment [2].

On to `O=S1(=O)N=C(Nc2nc3c(s2)CCCC3)c2ccccc21`, for which the activity in experiment [1] is 75.7%; in experiment [2], 81.4%.

Turning to `COc1ccc2cc(-c3ccccc3)ncc2c1`, the values for the activity in experiment [1] and in experiment [2] were 63.8% and 63.7%, respectively.

With `Cc1ccc(-c2nc(N/N=C/c3cccc([N+](=O)[O-])c3)c3ccccc3n2)cc1`, the activity in experiment [1] came to 70.8%; in experiment [2] it was 63.5%.

Take `O=C(Nc1nc(-c2ccccn2)cs1)C12CC3CC(CC(O)(C3)C1)C2`: the values for the activity in experiment [1] and in experiment [2] were 66.8% and 78.4%, respectively.

For `Cc1ccc(N=Cc2c(C)[nH]n(-c3nc4ccccc4[nH]3)c2=O)cc1`, the activity was found to be 88.6% in experiment [1] and 88.8% in experiment [2].

On to `C#CC(=O)N(c1cc(OC)ccc1OC)C(C(=O)NC1CCCC1)c1cccs1` (stereo not drawn), for which the activity worked out at 98.2% in experiment [1] and 98.5% in experiment [2].

As to `O=C(Nc1ccccn1)c1ccc(-c2ccccc2)cc1`, the values for the activity in experiment [1] and in experiment [2] were 87.6% and 88.4%, respectively.

On to `Cn1cnc(Sc2ncnc3nc[nH]c23)c1[N+](=O)[O-]`, for which the activity was 62.5% in experiment [1] and 72.5% in experiment [2].

On to `N#Cc1ccccc1N/C=C/C(=O)c1ccc(Cl)cc1`, for which the values for the activity in experiment [1] and in experiment [2] were 48.7% and 53.1%, respectively.

With `Cc1nn(-c2ccccc2)c(/N=C/c2ccc(O)cc2)c1-c1ccccc1`, the activity worked out at 39.1% in experiment [1] and 13.9% in experiment [2].

In the case of `CC1CCN(S(=O)(=O)c2ccc3c(c2)C(=NO)c2cc(S(=O)(=O)N4CCC(C)CC4)ccc2-3)CC1`, the activity in experiment [1] was 98.2%; in experiment [2], 99%.

Take `CC1(C)N=C(N)N=C(N)N1c1cccc(CC(=O)Nc2ccccc2)c1`: the activity in experiment [1] came to 77.8%; in experiment [2], 85.3%.

In the case of `Cc1ccc(CSc2nnc(-c3cccnc3)o2)cc1`, the activity in experiment [1] came to 43.5%; in experiment [2], 45.6%.

In the case of `O=C(Cn1ncc(Cl)c(Cl)c1=O)NCC1CCCCC1`, the activity in experiment [1] came out at 98.9%; in experiment [2], 99.1%.

On to `CCOC(=O)c1sc(NC(=O)c2ccc(OC(C)=O)cc2)nc1C`, for which the values for the activity in experiment [1] and in experiment [2] were 61.3% and 57.9%, respectively.

Take `Cc1csc(NC(=O)c2cc3c(s2)CCC3)n1`: the activity was determined as 81.8% in experiment [1] and 86.3% in experiment [2].

For the molecule `CCOc1cc(/C=N\NC(=O)c2ccc(NC(=O)C(C)(C)C)cc2)ccc1OC(=O)c1cccc(C)c1`, the activity is 73.5% in experiment [1] and 47.2% in experiment [2].

For the molecule `CN(NC(=O)C(C)(C)C)c1nc(-c2ccccc2)nnc1C(F)(F)F`, the activity in experiment [1] is 43.9%; in experiment [2] it was 55.6%.

As for `Cc1ccc(Nc2nc(NCc3ccco3)c3ccccc3n2)cc1`, the activity in experiment [1] was determined as 41.2%; in experiment [2] it was 45.6%.

Consider `N=c1oc2cc(O)ccc2cc1C(=O)Nc1ccc(Cl)cc1`, for which the activity in experiment [1] was 34.3%; in experiment [2], 39.3%.

Consider `Cc1ccc(C(=O)N/N=C\c2ccccc2[N+](=O)[O-])cn1`, for which the activity in experiment [1] was determined as 47.5%; in experiment [2] it was 43.6%.

Take `CCOC(=O)c1sc(NC(=O)c2ccccc2)cc1C`: the activity in experiment [1] is 59.1%; in experiment [2], 54.5%.

For the origin of these results see PubChem BioAssay.
